The results in this text go back to PubChem BioAssay (NCI).

Compounds without any hit were thinned out: in the full panel of roughly 83,000, 20% have a hit.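 Testing used 96-well plates and a 48-hour single-concentration exposure. Example: -40 means 40% of the starting cells died.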 A number with no mark means an inactive call. Calls of active or inactive are those of the source. How the source made its calls: active means growth percent below 10; inactive means the rest.

The test concerns SK-OV-3 ovarian. As to the kind of experiment: NCI-60 one-dose screen, 48 h (100 = growth as untreated, 0 = no growth, -100 = all killed). The following applies: 10 µM unless noted.
As to `Cc1cc(C)c(S(=O)(=O)N2CCN(c3cc4c(cc3F)c(=O)c(C(=O)O)cn4C3CC3)CC2)c(C)c1`, the growth was 81.6%.
`CCn1cc(C(=O)O)c(=O)c2cc(F)c(N3CCN(S(=O)(=O)c4ccc(OC)c(OC)c4)CC3)cc21`: the growth was 135%.
Regarding `Cc1ccc(S(=O)(=O)OCC(=O)Nc2ccc(C(=O)O)c(O)c2)cc1`, the growth is 127%.
Consider `O=S(=O)(c1ccccc1)n1ccc(-c2ccc3c(c2)CCO3)n1`, for which the growth was 104%.
For the compound `Clc1ccc(-c2nc(-c3ccco3)cn3ccnc23)cc1`, the growth was -14.7% (active).
With `CCn1cc(C(=O)O)c(=O)c2cc(F)c(N3CCN(S(=O)(=O)c4cccc5ccccc45)CC3)cc21`, the growth was 15.6%.
With `O=P([O-])(O)OP(=O)([O-])O.[NH-][C@H]1CCCC[C@@H]1[NH-].[OH-].[OH-].[Pt+4]`, the growth was 106%.
Under `O=C(CC(O)c1ccncc1)c1ccccc1` (configuration not stated) stands 41.9%; under `O=c1oc2c([nH]c3ccc4ccccc4c32)c2ccccc12`, 107%.
Turning to `Nc1c(C(=O)Nc2ccccc2)sc2nc3c(cc12)CCC3`, the growth is 95.5%.
Under `COc1ccc(C2CC(c3cccs3)=NN2c2ccc(S(=O)(=O)NC(=O)NCc3cccc(OC)c3)cc2)cc1` (configuration not stated) stands 82.6%; under `COc1cc(NC(=O)CSc2nc3ccc(C)cc3c(=O)n2-c2ccccc2)cc(OC)c1OC`, 107%; under `Cc1ccc(S(=O)(=O)OC2COCOC2C(OS(=O)(=O)c2ccc(C)cc2)C2OCOCC2OS(=O)(=O)c2ccc(C)cc2)cc1` (configuration not stated), 107%.
In the case of `CC(=O)Nc1ccc(S(=O)(=O)N2C(=O)CCC2C(=O)Nc2ccc(Br)cc2)cc1` (configuration not stated), the growth is 69.2%.
With `O=C(O)c1ccc(-n2c(=O)c3ccccc3c3ccccc3c2=O)cc1`, the growth was 101%.
In the case of `CS(=O)(=O)N(c1cc(-c2ccc3ncnc(Nc4cccc(Cl)c4)c3c2)cnc1Cl)S(C)(=O)=O`, the growth is -11.1% (active).
Take `CN(C)c1ncc(-c2ccc(C(F)(F)F)cc2)c(NC2CCCCCC2)n1`: the growth was 83.1%.
The same measure for `O=S(=O)(NCCNc1cc(-c2cn(-c3ccccc3)nc2-c2ccccc2)ccn1)c1cccc2ccccc12`: 66.3%; for `CC/C=C\C[C@H](O)C/C=C1/C(=O)C(Cl)=C[C@@H]1C/C=C\CCCC(=O)O`: 99.7%; for `CC[C@H](C)[C@@H]1NC(=O)[C@H]([C@@H](C)O)NC(=O)C(Cc2ccccc2)NC(=O)[C@@H]2CCCN2C(=O)C(C(C)C)NC(=O)C(Cc2ccccc2)NC(=O)CNC(=O)[C@@H]2CCCN2C1=O` (some centres not stated): 78.4%.
Take `O=C(Nc1cc(C(F)(F)F)cc(C(F)(F)F)c1)Nc1ccc(OCc2nnc(-c3ccc(Cl)cc3)o2)c(F)c1`: the growth was 5.55% (active).
The same measure for `Oc1ccc(N=Cc2ccccc2)cc1`: 119%.
On to `Nc1ccccc1C#C/C=C\C#Cc1cccc(O)c1`, for which the growth was 74.4%.
As to `CCn1cc(C(=O)O)c(=O)c2cc(F)c(N3CCN(S(=O)(=O)c4ccc(Cl)cc4Cl)CC3)cc21`, the growth is 1.7% (active).
On to `COc1cc(CNC(=O)CSc2nc3ccccc3c(=O)n2Cc2cc(OC)c(OC)c(OC)c2)cc(OC)c1OC`, for which the growth is 108%.
The same measure for `COc1cc(CCn2nnc3c(NCCCCO)ncnc32)cc(OC)c1`: 111%; for `C/C(=C\c1csc(C)n1)[C@@H]1C[C@@H]2O[C@]2(C)CCC[C@H](C)[C@H](O)[C@@H](C)C(=O)C(C)(C)[C@@H](O)CC(=O)N1`: -8.54% (active).
The same measure for `COc1ccc(S(=O)(=O)N2CCN(c3cc4c(cc3F)c(=O)c(C(=O)O)cn4C3CC3)CC2)c(OC)c1`: 98.6%.
The same measure for `CC[C@]1(O)C[C@@H]2CN(Cc3c([nH]c4ccccc34)[C@@](C(=O)OC)(c3cc4c(cc3OC)N(C)[C@H]3[C@@](O)(C(=O)OC)[C@H](OC(C)=O)[C@]5(CC)[C@@H]6C[C@@H]6CN6CC[C@]43[C@@H]65)C2)C1`: 15.2%.
In the case of `COC1=CC(c2ccc[nH]2)=N/C1=C\c1[nH]c(C)c(C(=O)CCCCC(=O)Oc2ccc3c(c2)CCC2C3CC[C@]3(C)[C@@H](O)CC[C@@H]23)c1C` (some centres not stated), the growth is 90%.
Consider `N#Cc1ncc(-c2ccc(F)c(F)c2F)c(NC2CCCCCC2)n1`, for which the growth was 95.8%.
As to `O=C(O)c1cn(C2CC2)c2cc(N3CCN(S(=O)(=O)c4ccc(Cl)c(Cl)c4)CC3)c(F)cc2c1=O`, the growth is 26.8%.
